# BaF3 parental – parental Ba/F3 viability inhibition as JAK2V617F counter-screen; inhibition, % at 5.6 µM; AID 1486; CellTiter-Glo ATP luminescence; hit rate 1.1% among 220,000;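 active = inhibition above a per-campaign cutoff, the mean inhibition of all tested compounds plus 3 SD, cut at about 27% in these data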
# KLF5 inh – suppresses KLF5 promoter-driven expression; DLD-1 KLF5 promoter-luciferase reporter, luminescence; inhibition, % at 5 µM; hit rate 0.23% among 290,000;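 active = inhibition above a per-plate limit of that plate's mean compound inhibition plus 3 SD, cut at about 60% in these data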;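 also: higher means less KLF5 promoter-driven luciferase light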
# aSyn 5UTR inh – 5' untranslated region of α-synuclein, MLPCN primary screen; alpha-synuclein 5'UTR reporter, inhibitor activity; AID 1813; inhibition, % (tested at 7.5 µM); hit rate 0.82% among 300,000; in the data active = inhibition above about 60%;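 also: H4 neuroglioblastoma cells stably carrying SNCA 5'UTR luciferase fusion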
# Ba/F3 V617F tox – loss of viability in JAK2V617F-driven Ba/F3 cells. AID 1446. Ba/F3 EpoR-JAK2V617F viability, ATP luminescence. inhibition, % at 5.6 µM. hit rate 1.1% among 220,000;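 active = inhibition above the campaign mean plus 3 SD over all tested compounds, cut at about 24% in these data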;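 also: cytokine-independent growth of Ba/F3 cells driven by EpoR plus mutant JAK2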
# APP transl inh – APP translation inhibition; SH-SY5Y APP 5'UTR-luciferase reporter, luminescence; inhibition, % at 2 µM; hit rate 0.82% among 190,000;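 active = inhibition above a set limit, derived from the sample mean plus 3 SD, cut at about 45% in these data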
# IEC-6 tox – counter-screen for KLF5 inhibitors: cytotoxicity in IEC-6 cells; IEC-6 cytotoxicity, luminescence viability; inhibition, % at 5 µM; hit rate 0.78% among 290,000; AID 1825; in the data active = inhibition above about 22%
# Hits are given with their value; – = inactive; ? = inconclusive; · = not tested or not shown. Rows were chosen to be rich in hits. Some 2.2% of all compounds tested hit in one or more screens of this group.
SMILES,BaF3 parental,KLF5 inh,aSyn 5UTR inh,Ba/F3 V617F tox,APP transl inh,IEC-6 tox
CCCCn1c(=O)c(C(=O)N/N=C/c2ccc(F)cc2)c(O)c2ccccc21,79.7,–,–,–,–,–
CC(C)c1nnc(NC(=O)c2nc(S(=O)(=O)Cc3ccccc3F)ncc2Cl)s1,·,–,–,·,·,–
COc1ccc2cc(/C=N/NC(=O)c3ccc(CN(c4ccc(C)c(C)c4)S(C)(=O)=O)cc3)c(Cl)nc2c1,–,–,65,–,–,–
CCc1ccc2c(c1)[C@H]1OCC[C@H]1[C@@H](c1cccs1)N2,41,–,–,–,65,–
Cc1cccc(C(=O)Nc2ccccc2C(=O)NCc2ccco2)c1,·,–,–,·,·,–
O=S(Cc1ccc(Br)cc1)Cc1nnc(SCc2ccc(Br)cc2)n1-c1ccccc1 (configuration not stated),34,–,–,–,–,–
OC(COCc1ccc2c(c1)OCO2)CN1CCN(Cc2ccccc2)CC1 (configuration not stated),–,–,–,–,51,–
CC(/C=C1\SC(=O)N(CCCC(=O)O)C1=O)=C\c1ccccc1,–,–,102.5,–,78.5,–
CCCn1c(-c2ccc(OC)cc2)nc2ccccc21,52,–,–,40,–,–
Cc1cc(C)c(S(=O)(=O)N/N=C/c2ccc([N+](=O)[O-])o2)c(C)c1,·,–,–,·,·,–
O=[N+]([O-])c1ccc(S(=O)(=O)Nc2nnc(C3CCCCC3)s2)cc1,·,–,–,·,·,–
Cc1cc(=O)[nH]c(SCC(=O)/C=C2\N(C)c3ccccc3C2(C)C)n1,62.3,–,–,66.9,–,–
O=C(NC(=Nc1ccccc1)N1CCOCC1)Nc1ccccc1,96,–,–,–,–,–
Cc1ccc2nc(Cl)nc(-c3ccccc3)c2c1,–,–,–,–,–,–
O=C(CSc1nnc(CNC(=O)c2c(F)cccc2F)o1)NCc1ccccc1Cl,·,–,–,·,·,–
CCOc1ccc(N2Cc3ccccc3C2)cc1,–,–,–,–,–,–
Cc1cccc(OC(C)C(=O)N2CCCN(C)CC2)c1C (configuration not stated),·,–,–,·,·,–
COC(=O)Cn1ncc2c3ccccc3n(C)c2c1=O,90,–,–,–,–,–
Cc1ccc(NC(=O)/C(=C/c2cccs2)NC(=O)c2ccco2)cc1,29.3,–,–,–,–,–
COc1ccc(C([O-])=Nc2ccc[n+](-c3nc4ccccc4nc3NS(=O)(=O)c3ccccc3)c2)cc1,–,–,84,–,·,–
O=C1c2ccccc2C(=O)c2[nH]cnc21,–,–,–,–,·,–
COc1cccc(CNC(=O)CC2Sc3ccccc3NC2=O)c1 (configuration not stated),59,–,–,–,–,–
Nc1c(Cl)ncnc1N/N=C/c1ccc2ccccc2n1,–,–,·,–,66.2,–
Cc1cnc(C(=O)OCC(=O)NC(C)C)cn1,51,–,–,–,–,–
C=CCNc1nc2ccccc2nc1NS(=O)(=O)c1ccc(OC)cc1,·,–,–,·,·,–
SMILES,BaF3 parental,KLF5 inh,aSyn 5UTR inh,Ba/F3 V617F tox,APP transl inh,IEC-6 tox
Cc1cc(C)c2cc(C#N)c(N3CCCN(C(=S)NCCCN(C)C)CC3)nc2c1,·,–,96,·,·,–
O=C1C2C3C=CC(CO)(O3)C2C(=O)N1c1ccccc1-c1ccccc1 (configuration not stated),–,–,·,–,70,–
Cn1c(=O)c(=O)n(C)c2cc(S(=O)(=O)N3CCc4ccccc43)ccc21,31,–,–,–,–,–
Cc1nn(-c2ccc(Cl)cc2)c(=O)c2ccccc12,–,–,–,–,–,–
COc1ccc2[nH]c(C)c(CCN(Cc3cccs3)C(=S)Nc3cccc(F)c3)c2c1,51.1,–,–,44.9,–,–
Clc1ccc(CN2C3=NCCN3c3ccccc32)cc1,62,–,–,–,–,–
CC(OC(=O)CCN=C1NS(=O)(=O)c2ccccc21)C(=O)Nc1ccc(N(C)C)cc1 (configuration not stated),·,·,–,·,·,·
Cc1ccc(CNC(=O)Cc2ccc(-c3ccccc3)cc2)cc1,–,–,73,–,–,–
Cn1c2ccc(Br)cc2c2nnc(SCC(=O)O)nc21,·,–,62,·,·,–
COc1ccccc1C1c2ccc3ccccc3c2Oc2ncn(CCN(C)C)c(=N)c21 (configuration not stated),·,–,–,·,·,–
C=CCC1(CC=C)CCCN1Cc1nc(COc2ccccc2)no1,–,–,–,–,·,–
COc1ccc(NC(=O)NCc2ccco2)c(OC)c1,–,–,–,–,–,–
CCCC12CN3CC(C)(CN(C1)C3c1ccc(OC)cc1)C2=O (configuration not stated),94,–,–,–,–,–
CC(=O)c1ccc(C(=O)N2CCc3c([nH]c4ccccc34)C2c2cccc(C)n2)s1 (configuration not stated),–,–,–,–,·,–
N/C(=N\OC(=O)c1ccc(=O)n(Cc2ccccc2)c1)c1ccccn1,–,–,–,–,–,–
Cc1cc(NC(=O)c2ccc3c(c2)OCO3)no1,–,–,–,–,–,–
COc1cc(C(=O)ON=C2C=C(C)C(=O)C(C)=C2)cc(OC)c1OC,–,–,–,–,–,–
N/C(=N\NC(=O)c1sccc1OCc1ccc(Cl)cc1Cl)c1ccccn1,–,–,–,–,62,–
Cc1occc1C(=O)NNC(=O)c1ccc(Br)o1,–,–,–,–,–,–
COc1ccc(OC)c(CNC(=O)CCn2nc(C)c3c(C)n(-c4ccccc4)nc3c2=O)c1,·,–,–,·,·,–
CC1=NNC(=O)/C1=C\c1cn(-c2ccccc2)nc1-c1ccc(Cl)cc1,–,–,98,–,–,–
COc1cc(C(=O)Nc2nc3ccccc3[nH]2)cc(OC)c1OC,–,–,–,–,–,–
COc1ccc(C(CCN2CCOCC2)c2c(O)cc(OC)cc2OC)cc1 (configuration not stated),·,·,–,·,·,·
COc1ccc(OCC(=O)Nc2nccs2)cc1,–,–,–,–,–,–
CCN(c1ccccc1)S(=O)(=O)c1ccc(C(=O)NCCCn2ccnc2)cc1,–,–,–,–,–,–
SMILES,BaF3 parental,KLF5 inh,aSyn 5UTR inh,Ba/F3 V617F tox,APP transl inh,IEC-6 tox
O=C1C(Cl)=C(NCCN2CCCCC2)C(=O)c2ccccc21,–,–,?,–,95.1,41.8
COc1ccc(-n2c(CCC(=O)O)ccc2-c2ccccc2)cc1,29,–,–,–,–,–
c1ccc(-c2c[n+]3c(n2-c2ccccc2)CCC3)cc1,65,–,–,71,·,–
O=C(c1cccs1)c1no[n+]([O-])c1C(=O)c1cccs1,–,–,63,–,–,–
CSc1nnc(C)c(=O)[nH]1,–,–,–,–,–,–
Cc1ccccc1CN1CCCC(C(=O)Nc2ccc(-c3ccn[nH]3)cc2)C1 (configuration not stated),·,–,–,·,·,–
Cc1cc(NC(=O)c2ccccc2)c(Cl)cc1N,–,–,64,–,·,–
Cc1cc(F)c(F)c(C(=O)N2CCOCC2)c1Cl,–,–,–,–,–,–
Cc1c(Br)cc(C(=O)NC2CCCCC2)c(C)c1C,–,–,–,–,–,–
Cc1cc2ccccn2c1C(=O)c1cc([N+](=O)[O-])cc([N+](=O)[O-])c1,–,–,–,–,–,–
Cc1ccc2nc(NC3=NCN(Cc4ccc5c(c4)OCO5)CN3)nc(C)c2c1,70,–,·,63,94,–
